Results: the supplement of paper PMC9262897, “Low-cost anti-mycobacterial drug discovery using engineered E. coli” (Nature Communications, 2022)
Structures can show the parent of a compound that is named as a salt. ± gives the standard deviation of the averaged measurements.

Legend:
Experiment in all cases: growth (OD600 after 10 h); higher = more growth (less inhibition)
[1] = system: E. coli TESEC Alr+ wild-type control; conditions: compound 0.1 mM; raw OD600 reference: median of DMSO wells 0.241, cell-free background 0.041
Description: (§1)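 TESEC Mtb Alr E. coli, or the Alr+ wild-type control, in 384-well plates with Prestwick library compounds at 0.1 mM and 1% DMSO, across arabinose induction levels of 1E3 to 1E7 nM. Growth is read as OD600 after 10 h at 37 °C in triplicate biological replicates.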

E. coli TESEC Mtb Alr [2] = conditions: compound 0.1 mM
Description: as §1

E. coli TESEC Mtb Asd = conditions: compound 0.1 mM
Description: (§2)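 TESEC E. coli strains in which the native enzyme is deleted and replaced by arabinose-inducible Mtb Asd, DapB, CysH or TrpD, each grown in its selective medium. Strains were screened against the Prestwick library at 0.1 mM and 1% DMSO in 384-well format at low and high arabinose induction. Growth is read as OD600 after 10 h in triplicate.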

E. coli TESEC Mtb DapB = conditions: compound 0.1 mM
Description: as §2

[3] = system: E. coli TESEC Alr+ wild-type control; conditions: compound 0.1 mM; raw OD600 reference: median of DMSO wells 0.49, cell-free background 0.052
Description: (§3)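 TESEC Mtb Alr E. coli (ΔaraC ΔtolC ΔentC Δalr ΔdadX, arabinose-inducible Mtb Alr) or the Alr+ wild-type control strain, grown in defined M9-fructose medium without D-alanine in 96-well plates with Prestwick library compounds at 0.1 mM and 1% DMSO. Low Alr induction is 0.1 µM arabinose and high induction is 10 mM arabinose.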

E. coli TESEC Mtb Alr [4] = conditions: compound 0.1 mM; remark: listed apart in the source
Description: as §3

[5] = arabinose 1000 nM, raw OD600 reference: median of DMSO wells 0.294, cell-free background 0.041
[6] = arabinose 10000 nM, raw OD600 reference: median of DMSO wells 0.264, cell-free background 0.041
[7] = arabinose 100000 nM, raw OD600 reference: median of DMSO wells 0.201, cell-free background 0.041
[8] = arabinose 1000000 nM, raw OD600 reference: median of DMSO wells 0.193, cell-free background 0.041
[9] = arabinose 10000000 nM, raw OD600 reference: median of DMSO wells 0.146, cell-free background 0.041
[10] = arabinose induction (level): High, raw OD600 reference: median of DMSO wells 0.331, cell-free background 0.041
[11] = arabinose induction (level): Low, raw OD600 reference: median of DMSO wells 0.417, cell-free background 0.041
[12] = arabinose induction (level): High, raw OD600 reference: median of DMSO wells […], cell-free background 0.041
[13] = arabinose induction (level): Low, raw OD600 reference: median of DMSO wells 0.227, cell-free background 0.041
[14] = arabinose 100 nM, raw OD600 reference: median of DMSO wells 0.413, cell-free background 0.052
[15] = arabinose 10000000 nM, raw OD600 reference: median of DMSO wells […], cell-free background 0.052

Row | SMILES | growth [1] | growth (E. coli TESEC Mtb Alr [2]; [5]) | growth (E. coli TESEC Mtb Alr [2]; [6]) | growth (E. coli TESEC Mtb Alr [2]; [7]) | growth (E. coli TESEC Mtb Alr [2]; [8]) | growth (E. coli TESEC Mtb Alr [2]; [9]) | growth (E. coli TESEC Mtb Asd; [10]) | growth (E. coli TESEC Mtb Asd; [11]) | growth (E. coli TESEC Mtb DapB; [12]) | growth (E. coli TESEC Mtb DapB; [13]) | growth [3] | growth (E. coli TESEC Mtb Alr [4]; [14]) | growth (E. coli TESEC Mtb Alr [4]; [15])
1 | CC(C)(C)NC[C@H](O)COc1cccc2c1CCCC2=O [(-) -Levobunolol hydrochloride] | 0.227 ± 0.022 | 0.295 ± 0.0092 | 0.253 ± 0.0095 | 0.189 ± 0.0065 | 0.1733 ± 0.0014 | 0.141 ± 0.0056 | 0.401 ± 0.085 | 0.428 ± 0.059 | 0.203 ± 0.0036 | 0.221 ± 0.019 | 0.613 ± 0.048 | 0.403 ± 0.013 | 0.334 ± 0.0023
2 | COc1ccc(NS(=O)(=O)c2ccc(N)cc2)nn1 [Sulfamethoxypyridazine] | 0.2402 ± 0.0024 | 0.296 ± 0.011 | 0.236 ± 0.0055 | 0.226 ± 0.024 | 0.181 ± 0.0072 | 0.141 ± 0.0061 | 0.355 ± 0.042 | 0.393 ± 0.016 | 0.203 ± 0.012 | 0.22 ± 0.01 | 0.459 ± 0.011 | 0.408 ± 0.0075 | 0.367 ± 0.018
3 | c1ccc(-c2ccc(C(c3ccccc3)n3ccnc3)cc2)cc1 (centres undefined) [Bifonazole] | 0.048 ± 0.0064 | 0.0456 ± 0.0051 | 0.0548 ± 0.0019 | 0.0516 ± 0.0035 | 0.0499 ± 0.0019 | 0.0504 ± 0.0085 | 0.048 ± 0.00098 | 0.0481 ± 0.0011 | 0.0611 ± 0.0018 | 0.0597 ± 0.0022 | 0.0548 ± 0.0039 | 0.0739 ± 0.015 | 0.0689 ± 0.0074
4 | CN(Cc1cnc2nc(N)nc(N)c2n1)c1ccc(C(=O)N[C@@H](CCC(=O)O)C(=O)O)cc1 (racemic) [Amethopterin (R,S)] | 0.213 ± 0.01 | 0.273 ± 0.0079 | 0.224 ± 0.011 | 0.206 ± 0.049 | 0.14 ± 0.0075 | 0.144 ± 0.0042 | 0.213 ± 0.024 | 0.368 ± 0.029 | 0.192 ± 0.033 | 0.204 ± 0.022 | 0.0999 ± 0.0032 | 0.244 ± 0.13 | 0.125 ± 0.0053
5 | CC#C[C@]1(O)CC[C@H]2[C@@H]3CCC4=CC(=O)CCC4=C3[C@@H](c3ccc(N(C)C)cc3)C[C@@]21C [Mifepristone] | 0.142 ± 0.0098 | 0.181 ± 0.013 | 0.207 ± 0.016 | 0.138 ± 0.0049 | 0.0733 ± 0.003 | 0.1374 ± 0.00076 | 0.241 ± 0.077 | 0.216 ± 0.015 | 0.199 ± 0.0078 | 0.236 ± 0.013 | 0.337 ± 0.037 | 0.411 ± 0.009 | 0.116 ± 0.012
6 | O=C1CN2Cc3c(ccc(Cl)c3Cl)N=C2N1 [Anagrelide] | 0.216 ± 0.0042 | 0.2815 ± 0.0021 | 0.281 ± 0.0097 | 0.191 ± 0.0049 | 0.209 ± 0.011 | 0.142 ± 0.005 | 0.27 ± 0.06 | 0.423 ± 0.043 | 0.198 ± 0.011 | 0.232 ± 0.024 | 0.536 ± 0.019 | 0.413 ± 0.011 | 0.368 ± 0.065
7 | CCCCN(CCCC)CCC(O)c1cc2c(Cl)cc(Cl)cc2c2cc(C(F)(F)F)ccc12 (centres undefined) [Halofantrine hydrochloride] | 0.24 ± 0.011 | 0.313 ± 0.006 | 0.31 ± 0.0059 | 0.2 ± 0.014 | 0.18 ± 0.0064 | 0.175 ± 0.0054 | 0.282 ± 0.059 | 0.457 ± 0.054 | 0.259 ± 0.018 | 0.291 ± 0.037 | 0.53 ± 0.019 | 0.452 ± 0.016 | 0.427 ± 0.019
8 | CC[N+](C)(CC)CCC[n+]1c(-c2ccccc2)c2cc(N)ccc2c2ccc(N)cc21 [Propidium iodide] | 0.0949 ± 0.011 | 0.135 ± 0.023 | 0.116 ± 0.028 | 0.15 ± 0.02 | 0.0816 ± 0.0028 | 0.0888 ± 0.012 | 0.0925 ± 0.0048 | 0.0953 ± 0.0048 | 0.137 ± 0.027 | 0.111 ± 0.021 | 0.0675 ± 0.0008 | 0.221 ± 0.13 | 0.0665 ± 0.0008
9 | Nc1c2ccccc2nc2ccccc12 [Aminacrine] | 0.0412 ± 0.0015 | 0.0397 ± 0.00091 | 0.0408 ± 0.0025 | 0.043 ± 0.0015 | 0.0398 ± 0.0011 | 0.0406 ± 0.00096 | 0.0581 ± 0.016 | 0.0513 ± 0.004 | 0.0484 ± 0.00044 | 0.0506 ± 0.005 | 0.0507 ± 0.00067 | 0.15 ± 0.062 | 0.0885 ± 0.027
10 | Clc1ccc2nsnc2c1NC1=NCCN1 [Tizanidine HCl] | 0.245 ± 0.011 | 0.287 ± 0.017 | 0.262 ± 0.00087 | 0.193 ± 0.028 | 0.185 ± 0.0059 | 0.142 ± 0.0064 | 0.248 ± 0.011 | 0.383 ± 0.057 | 0.216 ± 0.032 | 0.222 ± 0.022 | 0.623 ± 0.019 | 0.401 ± 0.0081 | 0.325 ± 0.015
11 | Cc1cc(NC(=O)C2=C(O)c3ccccc3S(=O)(=O)N2C)no1 [Isoxicam] | 0.25 ± 0.0032 | 0.255 ± 0.038 | 0.26 ± 0.0052 | 0.184 ± 0.033 | 0.184 ± 0.0038 | 0.135 ± 0.0033 | 0.252 ± 0.022 | 0.395 ± 0.081 | 0.199 ± 0.0028 | 0.216 ± 0.034 | 0.47 ± 0.018 | 0.412 ± 0.015 | 0.299 ± 0.037
12 | N[C@@H](C(=O)N[C@@H]1C(=O)N2C(C(=O)O)=C(Cl)CS[C@H]12)c1ccccc1 [Cefaclor hydrate] | 0.264 ± 0.0067 | 0.315 ± 0.0086 | 0.249 ± 0.0072 | 0.244 ± 0.025 | 0.1991 ± 0.0017 | 0.158 ± 0.021 | 0.333 ± 0.052 | 0.425 ± 0.067 | 0.201 ± 0.0068 | 0.247 ± 0.017 | 0.489 ± 0.033 | 0.224 ± 0.036 | 0.354 ± 0.032
13 | CNC1(C)C2CCC(C2)C1(C)C (centres undefined) [Mecamylamine hydrochloride] | 0.242 ± 0.006 | 0.307 ± 0.0084 | 0.293 ± 0.0071 | 0.214 ± 0.034 | 0.185 ± 0.016 | 0.156 ± 0.0054 | 0.266 ± 0.078 | 0.304 ± 0.093 | 0.187 ± 0.018 | 0.238 ± 0.012 | 0.462 ± 0.03 | 0.433 ± 0.0029 | 0.312 ± 0.02
